# This is a sample that favours compounds with a hit; in the whole collection about 4.3% have one here.
# esBAF inh: SWI/SNF esBAF complex inhibition; mouse ES cells, Bmi1-luciferase knock-in reporter, 24 h; 100% = twice the neutral-well signal; reporter increase, % at 12.5 µM; AID 602393; 350,000 tested, 2% active; in the data active = activation above about 40%; inconclusive = no clear call, values can overlap the other calls;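 note: 0% = median of the plate's neutral control wells and 100% = double that signal; a rise in the Bmi1 reporter signal indicates esBAF inhibition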
# HSF-1 act: increases HSF-1 driven luciferase reporter signal. NIH3T3-HGL HSF-1 luciferase reporter, MG132, 8 h; 100% = twice DMSO control signal. activation, % at 9 µM. 300,000 tested, 1.7% active;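 active = mean replicate activation of at least 50% with a set share of replicates each reaching 50%; inconclusive = only one of those two conditions met; inactive = mean below 50% and too few replicates reaching it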;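 note: 0% = median of the neutral control wells and 100% = twice that signal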
# SMARCA2 activ: increases SMARCA2 function in MMTV reporter cells | MG213 cells, MMTV-luciferase reporter, dexamethasone, overnight | activation, % at 9.1 µM | 370,000 tested, 1% active; in the data active = activation above about 7.8%;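 note: 0% = vehicle wells and 100% = reference activator wells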
# MITF TRPM1 HTS: activators of MITF-driven TRPM1 promoter activity in SK-MEL-5 cells; SK-MEL-5 TRPM1-promoter luciferase, 24 h; % of positive control, neutral wells = 0; activation, % at 12.5 µM; 300,000 tested, 0.75% active; AID 588334;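 active = mean activation of at least 80% with every replicate also reaching 80%; inconclusive = mean reaches 80% but some replicate falls short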;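 note: 0% = neutral control wells and 100% = parthenolide positive control wells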
# Wnt act: activators of Wnt/beta-catenin signaling | 300,000 tested, 1.2% active | activation, % at 9.35 µM | Wnt/beta-catenin reporter cell assay, activator, plate reader; in the data active = activation above about 30%, passing the limit was not always enough; inconclusive = no clear call, values can overlap the other calls;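 note: 0% = neutral control wells and 100% = positive control wells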
# HSF1 inh: HSF1 inhibition; NIH3T3-HGL HSE-luciferase, MG132-induced, luminescence 8 h; hits give low values; activity change, negative = inhibition, % at 7.5 µM (by protocol); 300,000 tested, 0.77% active; AID 2098;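 active = more than half of replicate wells show activity change below -50%, luminescence cut by over half; inconclusive = some wells, but at most half, below -50%; inactive = no replicate well below -50%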;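 note: luciferase reports HSF-1 transcriptional activity via heat shock element; 0% = median of DMSO wells and -100% = zero luminescence signal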
# SMARCA2 act conf: SMARCA2 activation, confirmation screen. shares compounds with SMARCA2 activ. MG213 cells, MMTV-luciferase with dexamethasone, luminescence, overnight; MG213 cells expressing E1A, Rb sequestered; DMSO wells 0%, reference activator 100%. activation, % at 9.1 µM. 3,500 tested, 30% active;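 active = activation above its plate's cutoff, the mean activation of tested wells plus 3 SD, cut at about 7.9% in these data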
# GAL4-VP16 Luc: counter-screen for SMARCA2 activators: GAL4-VP16 luciferase reporter activation | shares compounds with SMARCA2 activ | HEK293 GAL4-VP16 pG5luc reporter, luciferase luminescence; scaled: DMSO wells 0%, SAHA wells 100% | activation, % at 9.1 µM | 3,500 tested, 41% active | AID 686939;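 active = activation above the solvent-only control well mean plus 3 SD, averaged across control plates, cut at about 5.2% in these data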
# Active calls of the source: *; ? = inconclusive; / = no result given.
SMILES,esBAF inh,HSF-1 act,SMARCA2 activ,MITF TRPM1 HTS,Wnt act,HSF1 inh,SMARCA2 act conf,GAL4-VP16 Luc
C[C@H](CO)N1C[C@H](C)[C@H](CN(C)C(=O)Nc2ccccc2)Oc2c(NC(=O)Nc3ccccc3)cccc2C1=O,3.3,/,/,/,/,/,/,/
CC=Cc1ccc2n(c1=O)C[C@H]1[C@H](CO)[C@@H](C(=O)NCc3ccccc3F)N[C@@H]21 (mixture of isomers),-1.9,/,/,/,/,/,/,/
CCC(=O)Nc1ccc(NC(=O)c2cc3ccccc3o2)cc1,29.1,/,5.8,44.3,/,/,/,/
COC(=O)CNC(=O)COC(=O)c1ccc(OC)c([N+](=O)[O-])c1,/,3.0,9.1*,-5.1,-1.9,-2.0,-0.7,-0.7
Cc1ccc(C)c(S(=O)(=O)N2CCN(c3nc(CN4CCOCC4)nc4sc(C)c(C)c34)CC2)c1,3.0,/,9.1*,5.4,-2.3,/,-0.4,-0.1
CCOc1ccc(OCc2cccc(C(=O)N3CCCCCC3)c2)cc1,/,-40.3,4.9,-45.7,-6.2,-34.6,/,/
COC(=O)C1CCN(C(=O)c2ccc3nccnc3c2)CC1,-4.5,-10.5,0.8,-1.3,0.0,-1.4,/,/
CC(C)C(=O)Nc1ccc(C(=O)N/N=C/c2cc(Br)cc(Br)c2O)cc1,/,-21.1,10.8*,-14.9,-3.5,0.6,-2.5,-1.3
Nc1ccc2cc3ccc(N)cc3nc2c1,/,/,42.8*,/,/,/,-11.4,-2.3
C[C@@H]1CN([C@H](C)CO)C(=O)c2cc(NS(C)(=O)=O)ccc2O[C@H]1CN(C)C(=O)Nc1ccc2c(c1)OCO2,-0.4,/,/,/,/,/,/,/
Cc1ccc(C(=O)/C=C/c2c[nH]c3ccccc23)cc1,-84.3,39.7,2.8,64.1,22.9,14.3,/,/
CCCNC(=O)[C@@H]1[C@@H](CO)[C@@H]2Cn3c(ccc(-c4cccc(F)c4)c3=O)[C@H]1N2C(C)=O,-1.6,/,/,/,/,/,/,/
C[C@H]1CN([C@@H](C)CO)C(=O)c2cc(NS(C)(=O)=O)ccc2O[C@@H]1CN(C)Cc1ccccc1,-1.4,/,/,/,/,/,/,/
O=C(NCCC1=CCCCC1)c1ccc([N+](=O)[O-])cc1,/,53.2*,9.5*,51.1,27.8,23.3,12.5*,12.2*
COc1cc(/C=C(\C#N)c2nc3ccccc3[nH]2)cc(OC)c1O,/,38.0,8.2*,17.0,2.1,9.7,5.4,5.7*
COc1ccc(C(=O)O/N=C(\N)c2ccncc2)cc1OC,23.4,24.9,2.6,13.6,/,8.1,/,/
Cc1cc2ccccn2c1C(=O)Nc1cccc(Cl)c1,/,24.2,8.1*,-2.5,0.0,-1.5,4.9,3.4
CCCc1nc2oc3c(NCCCN(C)C)ncnc3c2c2c1CCCC2,/,4.0,19.2*,/,-1.4,-0.7,19.1*,1.1
O=C(Nc1cccnc1)c1ccccc1F,-3.7,6.1,-2.3,2.5,/,-12.0,/,/
CC(C)[C@H](N)C(=O)N[C@H]1CCC2C3CC=C4C[C@@H](O)CC[C@]4(C)C3CC[C@@]21C (stereo partly specified),-66.9,/,18.8*,/,-3.5,/,43.8*,1.7
Cn1c(N)c(C(=O)COC(=O)CCCN2C(=O)c3ccccc3C2=O)c(=O)n(C)c1=O,-2.3,-12.2,-2.2,-4.9,-2.4,0.0,/,/
COC(=O)c1c(-c2cccnc2)csc1NC(=O)c1cc(C)on1,33.9,34.4,10.3*,57.5,29.3,19.2,18.6*,14.1*
O=C(C1CC1)N1[C@@H](CO)[C@@H]2c3ccccc3N(S(=O)(=O)c3ccccc3)C[C@@H]21,5.7,/,/,/,/,/,/,/
O=[N+]([O-])c1ccc(-n2nnnc2-c2ccccc2)cc1,-7.4,-50.1,-2.4,-7.8,-3.6,-28.6,/,/
COc1ccc(NC(=O)N[C@@H]2CC[C@H](CCNC(=O)CCN3CCCCC3)O[C@H]2CO)cc1,-1.7,/,/,/,/,/,/,/
SMILES,esBAF inh,HSF-1 act,SMARCA2 activ,MITF TRPM1 HTS,Wnt act,HSF1 inh,SMARCA2 act conf,GAL4-VP16 Luc
O=C(/C=C/c1ccc(Br)cc1)c1ccco1,/,31.1,2.4,5.4,1.7,2.6,/,/
COc1ccc(NC(=S)Nc2ccccc2)cn1,/,4.1,-3.7,20.1,-0.8,8.0,/,/
C[C@H]1CN([C@@H](C)CO)C(=O)Cc2cc(NC(=O)Cc3ccccc3)ccc2O[C@@H]1CN(C)Cc1ccc(-c2ccccc2)cc1,-3.5,/,/,/,/,/,/,/
CC(=O)Nc1cccc(-c2cccc3nccn23)c1,17.4,/,10.8*,/,-0.9,/,8.9*,7.7*
CC(=O)Nc1ccc(-c2cn3cc(C)ccc3n2)cc1,/,23.0,8.1*,13.8,/,14.3,7.1,11.0*
COc1ccc(CCC2(C)NC(=O)NC2=O)cc1 (stereo unspecified),-4.3,-5.8,8.1*,-1.2,-0.4,-4.5,1.3,1.7
Oc1ccc(CCNc2c3ccccc3nc3ccccc23)cc1O,-4.1,32.5,8.4*,/,0.1,9.1,24.7*,2.1
CNC[C@@H]1Oc2cc(C#Cc3cccnc3)ccc2S(=O)(=O)N([C@@H](C)CO)C[C@H]1C,7.1,/,/,/,/,/,/,/
Nc1nc(-c2ccc(Cl)cc2)cs1,/,/,9.1*,/,-0.3,/,7.3,1.4
N#CC1(c2ccc(NC(=O)c3ccccc3F)cc2)CCCC1,/,49.0,9.5*,49.7,/,12.7,9.3*,8.6*
C/C(=N\NS(=O)(=O)c1ccc(C)c([N+](=O)[O-])c1)c1cc2ccccc2o1,/,17.3,0.1,-7.7,/,-5.6,/,/
Cc1nc(-c2ccc(NC(=O)C3CC3)cc2)cs1,49.3*,15.6,8.2*,?,13.8,15.7,9.7*,8.9*
C(=C\c1nc(N2CCCCCC2)c2ccccc2n1)/c1ccccc1,/,14.3,9.3*,9.5,-21.1,7.7,2.3,3.3
COc1cccc(NC(=O)CSc2nc3ccccc3c(=O)n2Cc2cccs2)c1,/,34.8,8.9*,7.3,/,13.2,-4.7,-1.2
Cc1ccc(C(=O)CC(C(=O)O)n2ccc(C)n2)cc1 (stereo unspecified),1.5,-2.5,8.2*,2.2,-4.6,4.6,-0.9,-0.4
CC(C)CC#Cc1cnc2c(c1)C(=O)N([C@@H](C)CO)C[C@@H](C)[C@H](CN(C)Cc1ccc3c(c1)OCO3)O2,0.1,/,/,/,/,/,/,/
COc1ccc(-c2ccc(-c3noc(-c4ccccc4)n3)c(OC)n2)cc1,-4.7,11.8,11.8*,0.7,2.8,6.8,1.6,2.3
O=C(c1cccc([N+](=O)[O-])c1)N(c1ccccn1)c1ccccn1,/,-2.6,8.0*,2.3,/,-5.3,0.4,0.6
CCOC(=O)N1CCN(C(=O)CS(=O)(=O)c2cn(Cc3ccc(F)cc3)c3ccccc23)CC1,6.5,96.1*,8.0*,/,-0.1,69.9,-1.5,2.5
